Compounds without any hit were thinned out: in the full panel of roughly 79,000, 15% have a hit. Unmarked numbers belong to inactive results. Activity calls are given as the source filed them. No stated cut-off is given here; in the data, active means growth inhibition above about 70%; inactive means the rest. Where a SMILES comes first, the peptide text is derived from it. [ ]: non-standard residue; d: D form. The star is where a group is joined. ξ: configuration not given here. Tos = Cc1ccc(S(=O)(=O)*)cc1; ξY = NC(Cc1ccc(O)cc1)C(=O)O
How the values were obtained:
[1] = NCI Yeast Anticancer Drug Screen. Data for the rad50 strain (AID 155);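 further: 0% = growth of vehicle-only cultures of the same strain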; settings: S. cerevisiae rad50 strain growth inhibition; at 50.0 µM; active compounds read high
How it was run: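 Inhibition values express reduced yeast growth in compound-treated cultures relative to vehicle-treated controls.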

[2] = NCI Yeast Anticancer Drug Screen. Data for the mec2-1 strain (AID 157); settings: S. cerevisiae mec2-1 strain, at 50.0 µM, active compounds read high
How it was run: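 Strain: mec2-1 (DNA repair/cell cycle alteration). Compound exposure, then growth measured; inhibition expressed relative to vehicle.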

[3] = NCI Yeast Anticancer Drug Screen. Data for the sgs1 mgt1 strain (AID 161);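 further: 0% = growth of cultures given vehicle only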; settings: S. cerevisiae sgs1 mgt1 strain, at 50.0 µM, active compounds read high
How it was run: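 Genetically altered yeast, compound exposure, growth inhibition relative to vehicle.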

[4] = NCI Yeast Anticancer Drug Screen. Data for the cln2 rad14 strain (AID 165);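 further: 0% = growth equal to vehicle treated cultures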; settings: S. cerevisiae cln2 rad14 strain, at 50.0 µM, active compounds read high
How it was run: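 Compounds are applied to the cln2 rad14 yeast strain, and growth is then compared with that of vehicle-treated cultures to give inhibition.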

[5] = NCI Yeast Anticancer Drug Screen. Data for the bub3 strain (AID 167); settings: S. cerevisiae bub3 mutant strain, at 50.0 µM, active compounds read high
How it was run: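 Steps: expose the mutant yeast strain to compound; grow alongside vehicle-treated cultures; measure growth; express inhibition against the vehicle cultures.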

[6] = NCI Yeast Anticancer Drug Screen. Data for the mlh1 rad18 strain (AID 175); settings: S. cerevisiae mlh1 rad18 strain growth inhibition; at 50.0 µM; active compounds read high
How it was run: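 Read-out is yeast growth inhibition, calculated against vehicle-only controls. The compound was applied to a strain engineered with DNA damage repair alterations.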

## c1ccc(C[n+]2ccc3c(c2)CCCC3)cc1
[1]
  growth inhibition: -1%
[2]
  growth inhibition: -13.2%
[3]
  growth inhibition: 27.8%
[4]
  growth inhibition: 17.3%
[5]
  growth inhibition: 19.1%
[6]
  growth inhibition: 6.4%

## CC1(C)C(=O)N(c2ccccc2)C1c1ccccc1 (stereo unspecified)
[1]
  growth inhibition: -6.2%
[2]
  growth inhibition: -5.4%
[3]
  growth inhibition: -1.5%
[4]
  growth inhibition: -40.5%
[5]
  growth inhibition: 12.1%
[6]
  growth inhibition: -5.7%

## CC(NS(=O)(=O)c1cccc(C(=O)O)c1)c1ccccc1 (stereo unspecified)
[1]
  growth inhibition: 10.3%
[2]
  growth inhibition: -14.5%
[3]
  growth inhibition: 0.3%
[4]
  growth inhibition: -38.4%
[5]
  growth inhibition: 3.25%
[6]
  growth inhibition: -0.05%

## O=[n+]1c(-c2ccccc2)c(-c2ccccc2)n([O-])c2cc3ccccc3cc21
[1]
  growth inhibition: 28.7%
[2]
  growth inhibition: 3.65%
[3]
  growth inhibition: 12.2%
[4]
  growth inhibition: -24.6%
[5]
  growth inhibition: 6.05%
[6]
  growth inhibition: 26.4%

## CCCN(CCC)C(=O)c1ccc(C(C)C)cc1
[1]
  growth inhibition: 11.2%
[2]
  growth inhibition: 7.05%
[3]
  growth inhibition: 19.1%
[4]
  growth inhibition: -6.8%
[5]
  growth inhibition: 9.7%
[6]
  growth inhibition: 9.7%

## CCCCCCCC/C=C\CCCCCCC(F)C(=O)O (stereo unspecified)
[1]
  growth inhibition: 25.4%
[2]
  growth inhibition: 4.55%
[3]
  growth inhibition: 16.2%
[4]
  growth inhibition: 6.1%
[5]
  growth inhibition: -11.8%
[6]
  growth inhibition: -43%

## COc1ccc(C)cc1NC(=S)NC(=O)c1cccc2ccccc12
[1]
  growth inhibition: -38.6%
[2]
  growth inhibition: 12.9%
[3]
  growth inhibition: 9.85%
[4]
  growth inhibition: -61.1%
[5]
  growth inhibition: 40%
[6]
  growth inhibition: -1.55%

## O=C(O)c1ccnc2c(S(=O)(=O)O)cccc12
[1]
  growth inhibition: 14.7%
[2]
  growth inhibition: -2.05%
[3]
  growth inhibition: -0.95%
[4]
  growth inhibition: -35.5%
[5]
  growth inhibition: 3.25%
[6]
  growth inhibition: 12.4%

## Clc1ccccc1CN1COc2c(ccc3ccccc23)C1
[1]
  growth inhibition: 35.5%
[2]
  growth inhibition: 14.3%
[3]
  growth inhibition: 32.6%
[4]
  growth inhibition: 19.6%
[5]
  growth inhibition: 25.5%
[6]
  growth inhibition: 22.6%

## COc1ccc2c(c1)OC(=O)C(S(=O)(=O)c1ccccc1)C2 (stereo unspecified)
[1]
  growth inhibition: 6.25%
[2]
  growth inhibition: 14.6%
[3]
  growth inhibition: 6.65%
[4]
  growth inhibition: -3.55%
[5]
  growth inhibition: 1.2%
[6]
  growth inhibition: 7.55%

## COc1cc(C)c(C2NC(=O)c3ccccc3N2)cc1C (stereo unspecified)
[1]
  growth inhibition: 10.1%
[2]
  growth inhibition: 2.8%
[3]
  growth inhibition: -10.1%
[4]
  growth inhibition: 17.4%
[5]
  growth inhibition: -2.55%
[6]
  growth inhibition: -4.55%

## C1=NC(c2ccccc2)=CN(C2CCCCCCC2)C1(c1ccccc1)C1CCCCCCC1 (stereo unspecified)
[1]
  growth inhibition: 40%
[2]
  growth inhibition: 72.2% (active)
[3]
  growth inhibition: 40.2%
[4]
  growth inhibition: 45.6%
[5]
  growth inhibition: 61.4%
[6]
  growth inhibition: 50.4%

## Cc1cc(OC(C)C)cc(C)c1C(=O)OCC(C)CN1CCCC1 (stereo unspecified)
[1]
  growth inhibition: 1.9%
[2]
  growth inhibition: -16.8%
[3]
  growth inhibition: 5.4%
[4]
  growth inhibition: -15.1%
[5]
  growth inhibition: -8.5%
[6]
  growth inhibition: -18.2%

## CC(=O)Nc1c(I)c(C(=O)NC2C(O)OC(CO)C(O)C2O)c(I)c(N(C)C(C)=O)c1I (stereo unspecified)
[1]
  growth inhibition: -27.2%
[2]
  growth inhibition: 4.55%
[3]
  growth inhibition: -14.2%
[4]
  growth inhibition: -21.6%
[5]
  growth inhibition: -21.5%
[6]
  growth inhibition: -38%

## CNC(=O)Nc1nnnc2ccccc12
[1]
  growth inhibition: 10.1%
[2]
  growth inhibition: 1.45%
[3]
  growth inhibition: -4.05%
[4]
  growth inhibition: -10.6%
[5]
  growth inhibition: -0.15%
[6]
  growth inhibition: 13.9%

## COc1cc(CCCCC(=O)O)cc(Br)c1OC
[1]
  growth inhibition: -17.7%
[2]
  growth inhibition: -1.95%
[3]
  growth inhibition: 4.9%
[4]
  growth inhibition: -33.7%
[5]
  growth inhibition: 29.8%
[6]
  growth inhibition: -3.85%

## Cc1nc2c(cnn2C)c(=O)n1-c1ccccc1Cl
[1]
  growth inhibition: 21.4%
[2]
  growth inhibition: 17.2%
[3]
  growth inhibition: 11.8%
[4]
  growth inhibition: 41%
[5]
  growth inhibition: 29.9%
[6]
  growth inhibition: 17.3%

## Brc1c(NC2=NCCN2)ccc2nccnc12
[1]
  growth inhibition: 6.2%
[2]
  growth inhibition: 5.1%
[3]
  growth inhibition: -24%
[4]
  growth inhibition: -6.45%
[5]
  growth inhibition: -22.1%
[6]
  growth inhibition: -56.9%

## CCOC1C(=O)C=COC1C(C)C (stereo unspecified)
[1]
  growth inhibition: -2.5%
[2]
  growth inhibition: -4.65%
[3]
  growth inhibition: -2.75%
[4]
  growth inhibition: 1.7%
[5]
  growth inhibition: -1.75%
[6]
  growth inhibition: -12.2%

## NC(=O)Cc1c[nH]c2ccccc12
[1]
  growth inhibition: 39.7%
[2]
  growth inhibition: -3.95%
[3]
  growth inhibition: 14.3%
[4]
  growth inhibition: -37.2%
[5]
  growth inhibition: 33.4%
[6]
  growth inhibition: 48.6%

## CCCN(CCC)CC(O)c1cccc2c1cc(Cl)c1ccccc12 (stereo unspecified)
[1]
  growth inhibition: 99.6% (active)
[2]
  growth inhibition: 99.7% (active)
[3]
  growth inhibition: 99.8% (active)
[4]
  growth inhibition: 99% (active)
[5]
  growth inhibition: 91.3% (active)
[6]
  growth inhibition: 99.7% (active)

## COc1cc(C(=O)O)cc(OC)n1
[1]
  growth inhibition: 10.8%
[2]
  growth inhibition: 4.15%
[3]
  growth inhibition: -6.6%
[4]
  growth inhibition: -36.4%
[5]
  growth inhibition: -16.9%
[6]
  growth inhibition: 8.25%

## COC(=O)C(Cc1ccc(O)cc1)NC(=O)CNS(=O)(=O)c1ccc(C)cc1 (stereo not drawn) (Tos-Gly-[ξY]-OMe)
[1]
  growth inhibition: 35.8%
[2]
  growth inhibition: -4.1%
[3]
  growth inhibition: 19.9%
[4]
  growth inhibition: 10.9%
[5]
  growth inhibition: -1.2%
[6]
  growth inhibition: 8.4%

## O=C(c1cccc(Cl)c1)c1cccc(Cl)c1
[1]
  growth inhibition: 1.2%
[2]
  growth inhibition: -14.8%
[3]
  growth inhibition: -0.9%
[4]
  growth inhibition: 2.35%
[5]
  growth inhibition: 5.15%
[6]
  growth inhibition: -3.25%

## CC(SC(=S)N1CCOCC1)C(=O)O (stereo unspecified)
[1]
  growth inhibition: 2.65%
[2]
  growth inhibition: -6.8%
[3]
  growth inhibition: -1.6%
[4]
  growth inhibition: -4.8%
[5]
  growth inhibition: -6.05%
[6]
  growth inhibition: -7.6%

## O=C(O)c1ccc(OC2CCCCC2)cc1
[1]
  growth inhibition: 6.85%
[2]
  growth inhibition: 12.1%
[3]
  growth inhibition: 42.1%
[4]
  growth inhibition: 18.6%
[5]
  growth inhibition: 11.4%
[6]
  growth inhibition: 30.9%

## O=S(=O)(c1ccccc1)N1CN(S(=O)(=O)c2ccccc2)CN(S(=O)(=O)c2ccccc2)C1
[1]
  growth inhibition: 0.95%
[2]
  growth inhibition: -9.35%
[3]
  growth inhibition: 19.5%
[4]
  growth inhibition: 10.6%
[5]
  growth inhibition: 17.9%
[6]
  growth inhibition: 6.35%

## COC(=O)c1[nH]c(=O)c(C#N)c(C(=O)OC)c1-c1ccc(F)cc1
[1]
  growth inhibition: -4.55%
[2]
  growth inhibition: -24.5%
[3]
  growth inhibition: -15.4%
[4]
  growth inhibition: -2%
[5]
  growth inhibition: -21.2%
[6]
  growth inhibition: -0.05%

## C/C(=C/CNc1ncnc2c1ncn2CCC(=O)O)CO
[1]
  growth inhibition: -22.4%
[2]
  growth inhibition: 12.5%
[3]
  growth inhibition: -31.7%
[4]
  growth inhibition: 1.65%
[5]
  growth inhibition: 1.7%
[6]
  growth inhibition: -0.5%

## O=C(NCCCl)NCc1ccccc1
[1]
  growth inhibition: -10.9%
[2]
  growth inhibition: 2.35%
[3]
  growth inhibition: 1.4%
[4]
  growth inhibition: -40.1%
[5]
  growth inhibition: -15.2%
[6]
  growth inhibition: -2%

## NC(C(=O)O)c1ccc(F)cc1 (stereo unspecified)
[1]
  growth inhibition: -9.1%
[2]
  growth inhibition: -1.4%
[3]
  growth inhibition: 28.7%
[4]
  growth inhibition: -10%
[5]
  growth inhibition: 2.4%
[6]
  growth inhibition: 37.5%

## CCCCc1c(OCC)cc2n(CC)c3ccccc3n2c1=O
[1]
  growth inhibition: -8.45%
[2]
  growth inhibition: -9.85%
[3]
  growth inhibition: 0.8%
[4]
  growth inhibition: -10.9%
[5]
  growth inhibition: -45%
[6]
  growth inhibition: -11.9%

## O=c1ccccc2cccc(O)c12
[1]
  growth inhibition: 8.25%
[2]
  growth inhibition: 0.2%
[3]
  growth inhibition: -1.35%
[4]
  growth inhibition: -17.4%
[5]
  growth inhibition: 8.15%
[6]
  growth inhibition: 10.3%

## COC(=O)c1c2c(cc3nc4ccccc4nc13)OCO2
[1]
  growth inhibition: 26.4%
[2]
  growth inhibition: 9.75%
[3]
  growth inhibition: 12.8%
[4]
  growth inhibition: -1.8%
[5]
  growth inhibition: 16.9%
[6]
  growth inhibition: 21.6%

## CN(C)c1ccc(/C=C/C(=O)CC(=O)/C=C/c2ccc(N(C)C)cc2)cc1
[1]
  growth inhibition: 22.2%
[2]
  growth inhibition: 21.3%
[3]
  growth inhibition: -28.2%
[4]
  growth inhibition: -27.4%
[5]
  growth inhibition: -4.3%
[6]
  growth inhibition: 0.8%

## O=C(O)c1cc(-c2ccccc2)nc2c(Cl)cc(Cl)cc12
[1]
  growth inhibition: -12.9%
[2]
  growth inhibition: -28.8%
[3]
  growth inhibition: -1.85%
[4]
  growth inhibition: 9.8%
[5]
  growth inhibition: -16.4%
[6]
  growth inhibition: -3.6%

## COc1cc(\C=N/N=C/C=C/c2ccccc2)cc(OC)c1OC
[1]
  growth inhibition: 0.55%
[2]
  growth inhibition: 42.3%
[3]
  growth inhibition: 7.95%
[4]
  growth inhibition: -10.7%
[5]
  growth inhibition: 38.4%
[6]
  growth inhibition: 15.5%

## Cc1ccc(C(=O)N/N=C/c2ccccc2Cl)cc1
[1]
  growth inhibition: -3.15%
[2]
  growth inhibition: 49.1%
[3]
  growth inhibition: 33.8%
[4]
  growth inhibition: -20.4%
[5]
  growth inhibition: 34.9%
[6]
  growth inhibition: 26.6%

## COc1ccc(-c2cc(C(=O)O)c3cc4ccccc4cc3n2)cc1Br
[1]
  growth inhibition: 8.6%
[2]
  growth inhibition: -15.9%
[3]
  growth inhibition: 13.7%
[4]
  growth inhibition: 24.3%
[5]
  growth inhibition: 2.95%
[6]
  growth inhibition: 10.9%

## CC12CCC(=O)C3C1CCCC32
[1]
  growth inhibition: -0.45%
[2]
  growth inhibition: -6.2%
[3]
  growth inhibition: -13.9%
[4]
  growth inhibition: 1.2%
[5]
  growth inhibition: -2.15%
[6]
  growth inhibition: -21.6%

## Cc1ccc(N=Nc2c(C)nn(C(=S)S)c2C)cc1
[1]
  growth inhibition: 71.9% (active)
[2]
  growth inhibition: 39.4%
[3]
  growth inhibition: 90% (active)
[4]
  growth inhibition: 35.8%
[5]
  growth inhibition: 83.3% (active)
[6]
  growth inhibition: 96.2% (active)

— PubChem BioAssay (NCI)
